The source of these data is PubChem BioAssay.

Test [1] deals with PRMT1 (protein arginine N-methyltransferase 1). Put plainly: PRMT1 binders on small-molecule microarrays, primary screen, biochemical, small-molecule microarray, 635 nm fluorescence (AID 1088).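 Also: binding of Prmt1 protein to compounds spotted on small-molecule microarray slides.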 To be noted: small-molecule microarray binding, higher = more signal.
Test [2] is described as follows: yeast growth modulation, basal conditions, primary screen, YJM789 clinical isolate, OD600, 24 h (AID 1089).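 Also: growth of clinical yeast isolate S. cerevisiae YJM 789 seeded 1000 cells per well; test concentration not given here.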 The following applies: S. cerevisiae YJM789 growth, higher = more signal, called active from +8 up or from −8 down.
Test [3] in a line: fission yeast growth modulation, primary screen, strain 972, OD600, 24 h, no modulator (AID 1090).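 Also: basal condition with compound alone and no growth modifier present; test concentration not given here.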 The following applies: S. pombe 972 growth, higher = more signal, called active from +8 up or from −8 down.
Test [4] can be described thus: S. cerevisiae growth modulation with rapamycin, primary screen, strain BY4716, OD600, 96 h (AID 1091). Also: test concentration not given here. The following applies: higher = more signal, called active from +8 up or from −8 down.
The target in test [5] is Torsin-1A-interacting protein 2 (Homo sapiens) (UniProt Q8NFQ8). Kind of test: LULL1 binders on small-molecule microarray, primary screen, cell lysate, human LULL1 lysate, 635/667 nm fluorescence (AID 1092).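 Also: probe is lysate of COS7 cells overexpressing human LULL1; score merges per-feature 667 nm fluorescence with signal-to-noise.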 The following applies: hLULL1 lysate binding, 635 nm fluorescence, higher = more signal.
The nature of test [6]: E. coli growth modulation, two-sided OD650, primary screen, E. coli filamentation project, strain DRC41, 24 h (AID 1093).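 Also: MC1000 strain lacking acrAB efflux and sulA so SOS filamentation is blocked; test concentration not given here.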 To be noted: OD650, 24 h, higher = more signal, called active from +8 up or from −8 down.
The nature of test [7]: small-molecule microarray binders of probe aLefty2, primary screen, biochemical, biotinylated probe, 635/667 nm fluorescence (AID 1094).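 Also: score merges spot fluorescence near 667 nm with spot signal-to-noise ratio.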 The following applies: higher = more signal.
Test [8] deals with Noggin (protein binding on small-molecule microarray). Kind of test: Noggin binders on small-molecule microarray, primary screen, biochemical, 635/667 nm fluorescence (AID 1095).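 Also: score merges 667 nm feature fluorescence with signal to noise over triplicate slides.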 To be noted: 635 nm fluorescence, higher = more signal.
The target in test [9] is Neurogenic locus notch homolog protein 3 (Homo sapiens) (UniProt Q9UM47). Put plainly: NOTCH3 binders on small-molecule microarray, primary screen, biochemical, 635/667 nm fluorescence (AID 1096). To be noted: NOTCH3 binding, 635 nm fluorescence, higher = more signal.
The nature of test [10]: small-molecule microarray binders of probe aEGFR, primary screen, biochemical, biotinylated probe, 635/667 nm fluorescence (AID 1097).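 Also: probe is a biotinylated anti-EGFR antibody binding compounds printed on slides; score combines fluorescence near 667 nm and signal to noise of each spot.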 The following applies: higher = more signal.
Test [11] relates to Plasmodium falciparum Sir2 (PF13_0152, Sir2A). Put plainly: pfSir2 binders on small-molecule microarrays, primary screen, biochemical, small-molecule microarray, 635 nm fluorescence (AID 1098).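 Also: score merges spot fluorescence intensity with its signal-to-noise ratio.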 The following applies: small-molecule microarray binding, fluorescence 635 nm; higher = more signal.
Test [12] can be described thus: small-molecule microarray binders of probe aDKK1, primary screen, biochemical, biotinylated probe, 635/667 nm fluorescence (AID 1099).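 Also: score merges 667nm spot fluorescence with signal to noise across triplicate slides; reference of the scale not given here.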 To be noted: higher = more signal.
The nature of test [13]: small-molecule microarray binders of probe aCHRDL2, primary screen, biochemical, biotinylated probe, 635/667 nm fluorescence (AID 1100). The following applies: higher = more signal.
Test [14] is described as follows: splicing luciferase reporter signal modulators, primary screen, spliceosome inhibition project, cell-based, HEK293, splice +/- reporter (AID 1101).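 Also: HEK293 cells carrying a splicing-competent luciferase reporter gene; test concentration not given here.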 To be noted: luminescence, 24 h, higher = more signal, called active from +8 up or from −8 down. Background: In a reporter assay the amount or activity of a reporter protein is the signal.
Test [15] deals with Fibroblast growth factor 10 (Homo sapiens) (UniProt O15520). Put plainly: FGF10 binders on small-molecule microarrays, primary screen, biochemical, small-molecule microarray, 635 nm fluorescence (AID 1102). The following applies: FGF10 binding, fluorescence 635 nm, higher = more signal.
The subject of test [16] is glycogen synthase kinase-3 (GSK3A per assay name; protocol says GSK3B). Put plainly: GSK3 binders on small-molecule microarrays, primary screen, biochemical, small-molecule microarray, 635 nm fluorescence, GSK3A (AID 1103). Also: the record names both GSK3A and GSK3B. To be noted: small-molecule microarray binding, fluorescence 635 nm; higher = more signal.
For test [17], the target named is Epidermal growth factor receptor (Homo sapiens) (UniProt P00533). Kind of test: EGFR binders on small-molecule microarrays, primary screen, biochemical, small-molecule microarray, 635 nm fluorescence (AID 1104).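 Also: score merges 667 nm emission intensity with spot signal to noise over triplicate slides.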 To be noted: EGFR binding, higher = more signal.
Test [18] addresses Follistatin-related protein 3 (Homo sapiens) (UniProt O95633). Put plainly: FSTL3 binders on small-molecule microarrays, primary screen, biochemical, small-molecule microarray, 635 nm fluorescence (AID 1105).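 Also: score merges emission near 667 nm and signal to noise per printed spot across three slides.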 To be noted: FSTL3 binding, higher = more signal.
Test [19] addresses Dickkopf-related protein 1 (Homo sapiens) (UniProt O94907). Kind of test: DKK1 binders on small-molecule microarrays, primary screen, biochemical, small-molecule microarray, 635 nm fluorescence scan (AID 1106).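 Also: score merges emission near 667 nm with signal to noise over three replicate slides.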 The following applies: DKK1 binding, higher = more signal.
In test [20] the test system is Inhibin beta A chain (activin A). Put plainly: INHBA (activin A) binders on microarrays, primary screen, biochemical, small-molecule microarray, 635 nm fluorescence scan (AID 1107).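 Also: mouse activin A protein probed at 4.33 µg/mL on printed slides; score merges bound-protein fluorescence near 667 nm with spot signal-to-noise.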 The following applies: small-molecule microarray binding, higher = more signal.

Structures are written as SMILES. Activity calls are given as the source filed them.

Epidermal growth factor receptor (Homo sapiens), sequence (P00533 whole entry, looked up): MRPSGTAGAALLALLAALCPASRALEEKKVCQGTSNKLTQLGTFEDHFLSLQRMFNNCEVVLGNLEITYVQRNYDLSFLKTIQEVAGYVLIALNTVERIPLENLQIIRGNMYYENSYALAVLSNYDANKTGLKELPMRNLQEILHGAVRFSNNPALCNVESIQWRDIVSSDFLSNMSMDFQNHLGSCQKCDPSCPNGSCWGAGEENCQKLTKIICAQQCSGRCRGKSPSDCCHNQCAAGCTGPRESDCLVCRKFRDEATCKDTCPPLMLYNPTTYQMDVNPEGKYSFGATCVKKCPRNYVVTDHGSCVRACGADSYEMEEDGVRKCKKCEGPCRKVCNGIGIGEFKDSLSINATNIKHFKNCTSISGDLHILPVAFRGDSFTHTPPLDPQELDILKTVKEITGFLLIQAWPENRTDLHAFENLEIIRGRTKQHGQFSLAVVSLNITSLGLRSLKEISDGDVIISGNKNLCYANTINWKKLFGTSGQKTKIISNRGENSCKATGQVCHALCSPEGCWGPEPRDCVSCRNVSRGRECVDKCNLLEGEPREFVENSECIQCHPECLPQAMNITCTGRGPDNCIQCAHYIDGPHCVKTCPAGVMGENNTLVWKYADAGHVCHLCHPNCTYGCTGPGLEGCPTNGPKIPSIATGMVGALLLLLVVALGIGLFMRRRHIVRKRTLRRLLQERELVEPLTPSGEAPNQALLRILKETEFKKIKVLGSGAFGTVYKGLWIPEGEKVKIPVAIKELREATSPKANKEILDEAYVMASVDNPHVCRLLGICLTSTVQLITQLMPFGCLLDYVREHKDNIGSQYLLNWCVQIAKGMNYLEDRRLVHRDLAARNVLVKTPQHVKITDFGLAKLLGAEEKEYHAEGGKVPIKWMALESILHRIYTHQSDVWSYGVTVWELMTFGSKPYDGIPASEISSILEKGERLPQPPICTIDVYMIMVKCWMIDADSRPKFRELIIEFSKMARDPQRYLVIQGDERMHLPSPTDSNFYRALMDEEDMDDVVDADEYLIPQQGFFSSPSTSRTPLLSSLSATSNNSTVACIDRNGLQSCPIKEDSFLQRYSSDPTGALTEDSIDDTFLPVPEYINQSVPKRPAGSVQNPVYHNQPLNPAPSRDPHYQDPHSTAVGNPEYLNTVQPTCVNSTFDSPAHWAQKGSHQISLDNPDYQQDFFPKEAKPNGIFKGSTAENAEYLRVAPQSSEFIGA
Dickkopf-related protein 1 (Homo sapiens), sequence (O94907 whole entry, looked up): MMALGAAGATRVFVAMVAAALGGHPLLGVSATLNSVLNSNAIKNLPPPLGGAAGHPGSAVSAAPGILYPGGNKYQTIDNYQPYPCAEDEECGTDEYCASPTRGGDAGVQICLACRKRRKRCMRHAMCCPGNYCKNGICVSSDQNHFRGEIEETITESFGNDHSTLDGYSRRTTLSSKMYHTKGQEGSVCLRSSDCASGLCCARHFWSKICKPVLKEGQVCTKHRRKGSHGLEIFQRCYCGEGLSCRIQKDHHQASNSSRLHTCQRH
Torsin-1A-interacting protein 2 (Homo sapiens), sequence (Q8NFQ8 whole entry, looked up): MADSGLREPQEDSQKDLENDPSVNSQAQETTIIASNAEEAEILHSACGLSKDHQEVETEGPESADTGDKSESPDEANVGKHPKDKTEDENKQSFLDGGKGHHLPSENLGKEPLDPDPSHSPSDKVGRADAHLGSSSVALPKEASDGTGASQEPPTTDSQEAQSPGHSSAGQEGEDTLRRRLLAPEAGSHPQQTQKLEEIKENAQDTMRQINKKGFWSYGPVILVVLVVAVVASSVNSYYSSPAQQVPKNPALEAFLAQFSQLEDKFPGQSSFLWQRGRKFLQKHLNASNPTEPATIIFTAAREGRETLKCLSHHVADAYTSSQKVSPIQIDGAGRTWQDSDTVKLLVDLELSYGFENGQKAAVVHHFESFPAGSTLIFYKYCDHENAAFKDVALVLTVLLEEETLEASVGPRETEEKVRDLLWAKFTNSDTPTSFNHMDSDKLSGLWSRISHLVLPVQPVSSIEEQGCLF
Neurogenic locus notch homolog protein 3 (Homo sapiens), sequence (Q9UM47 whole entry, looked up): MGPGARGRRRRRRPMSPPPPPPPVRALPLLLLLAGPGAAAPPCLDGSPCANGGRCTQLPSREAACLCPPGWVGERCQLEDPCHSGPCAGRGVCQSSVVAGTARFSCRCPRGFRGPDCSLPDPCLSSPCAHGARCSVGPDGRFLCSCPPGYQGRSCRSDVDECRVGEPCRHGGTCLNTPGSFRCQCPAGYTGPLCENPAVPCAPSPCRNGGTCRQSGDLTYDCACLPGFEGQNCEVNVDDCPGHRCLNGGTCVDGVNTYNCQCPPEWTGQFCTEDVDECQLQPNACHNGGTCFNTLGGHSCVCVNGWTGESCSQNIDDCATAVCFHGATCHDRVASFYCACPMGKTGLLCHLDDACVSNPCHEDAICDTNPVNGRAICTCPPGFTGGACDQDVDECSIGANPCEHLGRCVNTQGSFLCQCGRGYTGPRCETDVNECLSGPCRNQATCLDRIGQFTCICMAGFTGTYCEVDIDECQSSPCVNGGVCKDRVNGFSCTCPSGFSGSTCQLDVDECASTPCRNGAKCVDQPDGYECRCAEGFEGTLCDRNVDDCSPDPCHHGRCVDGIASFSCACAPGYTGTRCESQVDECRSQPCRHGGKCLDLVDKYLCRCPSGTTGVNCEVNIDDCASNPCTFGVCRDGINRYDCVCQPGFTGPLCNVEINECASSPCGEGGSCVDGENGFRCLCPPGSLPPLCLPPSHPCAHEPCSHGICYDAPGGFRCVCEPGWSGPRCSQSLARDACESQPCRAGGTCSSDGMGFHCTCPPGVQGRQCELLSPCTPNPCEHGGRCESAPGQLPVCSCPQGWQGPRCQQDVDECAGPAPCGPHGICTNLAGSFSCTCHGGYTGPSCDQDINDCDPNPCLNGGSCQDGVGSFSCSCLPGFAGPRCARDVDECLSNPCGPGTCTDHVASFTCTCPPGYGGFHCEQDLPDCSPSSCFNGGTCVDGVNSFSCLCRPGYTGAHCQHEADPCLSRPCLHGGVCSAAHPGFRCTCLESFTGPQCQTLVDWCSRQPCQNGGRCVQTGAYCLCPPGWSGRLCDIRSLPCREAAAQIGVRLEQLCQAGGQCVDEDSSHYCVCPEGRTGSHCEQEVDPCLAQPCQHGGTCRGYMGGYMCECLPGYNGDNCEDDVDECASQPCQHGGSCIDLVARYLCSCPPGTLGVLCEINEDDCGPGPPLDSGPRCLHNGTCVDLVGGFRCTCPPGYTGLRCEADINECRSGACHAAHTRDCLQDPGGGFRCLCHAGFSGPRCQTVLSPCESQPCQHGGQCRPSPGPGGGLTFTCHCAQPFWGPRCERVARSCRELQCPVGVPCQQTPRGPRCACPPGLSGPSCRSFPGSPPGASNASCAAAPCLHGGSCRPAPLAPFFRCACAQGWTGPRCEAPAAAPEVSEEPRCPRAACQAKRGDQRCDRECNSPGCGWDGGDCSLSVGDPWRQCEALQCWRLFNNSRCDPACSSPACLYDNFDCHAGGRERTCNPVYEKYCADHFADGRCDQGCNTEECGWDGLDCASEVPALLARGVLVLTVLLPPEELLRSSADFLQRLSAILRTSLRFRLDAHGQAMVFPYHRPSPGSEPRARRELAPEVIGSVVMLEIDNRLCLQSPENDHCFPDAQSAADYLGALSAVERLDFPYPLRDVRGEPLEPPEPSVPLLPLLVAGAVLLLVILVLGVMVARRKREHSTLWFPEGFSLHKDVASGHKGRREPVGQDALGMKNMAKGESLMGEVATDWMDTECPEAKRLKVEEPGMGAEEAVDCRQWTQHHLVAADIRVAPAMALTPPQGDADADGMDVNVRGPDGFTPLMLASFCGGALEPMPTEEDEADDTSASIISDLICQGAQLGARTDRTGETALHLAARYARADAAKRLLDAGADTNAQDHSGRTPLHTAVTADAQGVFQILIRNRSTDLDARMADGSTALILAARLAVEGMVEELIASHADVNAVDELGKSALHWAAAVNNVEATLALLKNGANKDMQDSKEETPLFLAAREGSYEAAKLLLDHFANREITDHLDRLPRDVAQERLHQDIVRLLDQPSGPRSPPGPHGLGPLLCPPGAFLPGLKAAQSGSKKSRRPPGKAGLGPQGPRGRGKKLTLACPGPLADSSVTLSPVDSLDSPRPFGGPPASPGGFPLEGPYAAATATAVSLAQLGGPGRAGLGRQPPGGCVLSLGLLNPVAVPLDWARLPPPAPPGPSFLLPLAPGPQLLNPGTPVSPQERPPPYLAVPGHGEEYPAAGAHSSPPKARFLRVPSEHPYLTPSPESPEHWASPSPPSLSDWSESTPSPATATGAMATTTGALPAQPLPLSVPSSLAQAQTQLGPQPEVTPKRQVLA
Fibroblast growth factor 10 (Homo sapiens), sequence (O15520 whole entry, looked up): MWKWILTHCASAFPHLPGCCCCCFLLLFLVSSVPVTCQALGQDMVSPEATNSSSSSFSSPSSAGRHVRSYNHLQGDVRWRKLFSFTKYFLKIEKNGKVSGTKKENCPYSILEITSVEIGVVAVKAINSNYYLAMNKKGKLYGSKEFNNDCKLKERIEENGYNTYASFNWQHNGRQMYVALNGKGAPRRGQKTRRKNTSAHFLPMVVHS
Follistatin-related protein 3 (Homo sapiens), sequence (O95633 whole entry, looked up): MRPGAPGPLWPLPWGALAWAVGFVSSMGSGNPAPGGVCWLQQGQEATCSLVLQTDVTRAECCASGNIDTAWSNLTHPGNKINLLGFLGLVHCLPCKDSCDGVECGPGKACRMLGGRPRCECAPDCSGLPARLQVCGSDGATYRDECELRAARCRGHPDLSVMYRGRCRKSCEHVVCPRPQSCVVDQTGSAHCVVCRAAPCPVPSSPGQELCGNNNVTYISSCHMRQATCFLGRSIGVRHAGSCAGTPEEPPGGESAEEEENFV

`CC(C)=CCN(C(=O)C#Cc1ccccc1)[C@H](CO)c1ccccc1`: the composite z-score in [1] is 0.95; in test [5], 1.2; in test [7] it was -0.116; in test [8] it was 0.69; in test [9] it was 0.829; in [10], -0.0302. Also, the composite z-score in test [11] is -0.117; in test [12], -0.267; in test [13] it was -0.693; in [15], 0.341; in test [16], 0.506; in test [17], 0.512. Further, the values for the composite z-score in test [18], in test [19] and in test [20] were 0.604, 0.439 and 0.661, respectively. Also, the z-score in [2] is -0.577 (inactive); in test [3] it was -4.9 (inactive); in test [4] it was 36.4 (active); in test [6], 0.354 (inactive); in test [14], 7.56 (inactive).

Take `CCCCC=C[C@@H](NC(=O)c1ccc(C(F)(F)F)cc1)c1ccccc1`: the composite z-score was -0.461 in [1]; 0.748 in test [5]; -0.0285 in [7]; -0.905 in test [8]; -0.76 in test [9]; -0.566 in test [10]. The composite z-score in [11] was -0.101; in [12] it was 0.256; in test [13], 0.905; in test [15] it was -1.13; in test [16], -1.03; in [17], -1.28. The composite z-score was -1.01 in test [18], -1.37 in [19] and 1.37 in test [20]. For the same compound, the z-score in [2] is -0.27 (inactive); in test [3] it was -8.36 (active); in test [4], -1.79 (inactive); in [6], -1.07 (inactive); in test [14], -4.33 (inactive).

Turning to `CC=CC(O)C1C=CC2C(=O)N(C)C(=O)C2N1NC(=O)OC(C)(C)C` (stereo not given), the composite z-score in test [1] is 0.534; in test [5] it was 0.522; in test [7], -0.286; in test [8] it was 0.251; in [9], 0.775; in [10], -0.0244. Also, the composite z-score in [11] is 0.589; in test [12] it was 0.112; in test [13] it was -0.388; in test [15], 0.216; in test [16], 0.423; in test [17] it was 0.271. Moreover, the composite z-score was 0.864 in test [18], 0.739 in [19] and 1.04 in [20]. Further, the z-score in test [2] was -0.219 (inactive); in [3] it was 0.64 (inactive); in test [4] it was 0.0896 (inactive); in test [6] it was -1.13 (inactive); in test [14], 1.54 (inactive).

For the compound `CCCC[C@H]1OB(O)C[C@H]2C1=C(COC)C[C@H]1C(=O)C=CC(=O)[C@H]12`, the composite z-score in test [1] is 1.42; in [5], 0.117; in test [7], -0.0798; in test [8], 0.747; in test [9] it was 0.936; in test [10] it was -0.071. Also, the composite z-score in [11] was 0.351; in test [12] it was -0.177; in test [13], -0.461; in test [15], 0.6; in [16], 0.385; in test [17], 0.645. The values for the composite z-score in test [18], in test [19] and in test [20] were 1.07, 0.717 and 1.21, respectively. Further, the z-score is 0.275 (inactive) in test [2]; -1.56 (inactive) in [3]; -0.293 (inactive) in test [4]; 0.898 (inactive) in test [6]; 0.635 (inactive) in [14].

On to `CCCC=C(CCC)[C@@H](NC(=O)c1ccco1)c1ccc(C(=O)OC)cc1`, for which the composite z-score in [1] was 0.997; in test [5] it was 3.52; in [7], 0.198; in test [8], 0.678; in test [9], 1.06; in [10], -0.15. The composite z-score in test [11] stood at 0.851; in test [12], 0.241; in test [13] it was 1.01; in [15], 1.08; in test [16], 1.3; in test [17], 0.0415. For the same compound, the composite z-score is 0.938 in test [18], -0.18 in test [19] and 0.46 in test [20]. Besides, the z-score is 1.06 (inactive) in [2]; 0.113 (inactive) in test [3]; 2.22 (inactive) in [4]; -0.868 (inactive) in test [6]; -0.545 (inactive) in [14].
